# Pf growth 96h: inhibits malaria parasite growth, 96 h; P. falciparum luciferase reporter growth, 96 h; Potency, µM (highest dose often 28.7 µM), inactives show top-dose activity change, negative = inhibition, most hits filed as inhibitors; AID 504834; 320,000 tested, 6.9% active; note: potency is the fitted concentration of half-maximal effect; % is set by controls: 0 for no effect and ±100 for the full control effect
#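 96 h incubation, 37 C, 5% CO2, of luciferase-reporter P. falciparum-infected RBCs (2% hematocrit, 0.05% parasitemia final) with test compounds; endpoint luminescence.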
# Pf growth 48h: P. falciparum growth inhibition at 48 hours (one generation); AID 504832; Potency, µM (highest dose often 28.7 µM), inactives show top-dose activity change, negative = inhibition, usual class: inhibitors; 310,000 tested, 5.9% active; P. falciparum luciferase growth in erythrocytes, 48 h; note: potency is the fitted concentration of half-maximal effect; % is set by controls: 0 for no effect and ±100 for the full control effect
#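 Compounds are pin-transferred into medium, infected erythrocytes (2% hematocrit, 0.1% parasitemia final) are added, and plates sit one parasite generation at 37 C in 5% CO2. Detection reagent is then added and luminescence measured.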
# Cycloheximide cs: counter-screen hit for Shiga toxin inhibitors, cycloheximide; 300,000 tested, 12% active; max response, %; AID 2314; cell reporter, cycloheximide protein synthesis inhibition counterscreen; in the data active = max response mostly above about 13%, no sharp cut-off; inactive = mostly below about 14%; note: read at 38.3 µM for the half of the compounds with a filed dose; 0% is about no effect
# HCMV antiviral: inhibitors of human cytomegalovirus; HFF cells, HCMV-luciferase reporter, 72 h; active compounds read low; activity change, negative = inhibition, % at 57.5 µM; 410,000 tested, 4.5% active; in the data active = activity change below about -60%; inconclusive = no clear call, values can overlap the other calls; inactive = above about -39%; note: % is set by controls: 0 for no effect and ±100 for the full control effect
#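 Luciferase read-out from HCMV-luciferase-infected HFFs (MOI 1 PFU/cell) 72 h post infection at 37C; compounds added after 16 h cell attachment; activity normalized between buffer-only basal and Salinomycin (10uM) inhibitor controls.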
# Shiga inhibitor: blocks Shiga toxin action in Vero cells; Vero cells, Shiga toxin protein synthesis inhibition reporter; inhibition, % at 38.7 µM; 290,000 tested, 9.2% active; AID 2315; in the data active = inhibition mostly above about 28%, no sharp cut-off; inactive = mostly below about 43%; note: 0% is about no effect
# * = called active by the depositor; i = inactive; ? = inconclusive; nt = not tested or not shown; + = active, no number. The list is not random: actives were taken first. Their share in the collection is about 20%. Unless noted, calls come from the whole dose curve; as a rule, active = well fitted inhibition curve with a large enough effect; inconclusive = small, poorly fitted or top-dose-only effect, or another doubt; inactive = no such curve, though single readings can be large or run the other way.
SMILES,Pf growth 96h,Pf growth 48h,Cycloheximide cs,HCMV antiviral,Shiga inhibitor
N/C(=N\OC(=O)c1ccc2c(c1)OCO2)c1cccnc1,77.1%,-22.9%,20.6*,21.5,58.3*
COC(=O)c1ccc2nc(NC(=O)C3CCCCC3)sc2c1,?,125.7%,24.1*,136.6,18.4
O=C(C1CCCN(S(=O)(=O)c2cccc3nsnc23)C1)N1CCN(c2cccc(Cl)c2)CC1 (stereo not drawn),nt,nt,nt,-85.5*,nt
CCN(CC)c1ccc(/C=N/N2CCOCC2)c(O)c1,258.5%,163.7%,64.5*,?,70.2*
CCc1ccccc1NC(=O)N1CCc2ccccc21,-1.8%,21.1%,16.4*,-21.2,52.5*
Cc1ccc(-n2c(C)cc(C(=O)NS(=O)(=O)c3ccc(C)cc3)c2C)cc1,29.5%,4.2%,-1.6,-18.9,3.9
CC(C)(C)NC(=O)NC(=O)CN1CCN(S(=O)(=O)c2ccc3c(c2)CCCC3)CC1,7.38µM*,9.28µM*,nt,-16.6,nt
C[C@H](CO)N1C[C@H](C)[C@@H](CN(C)C(=O)Nc2ccc(C(C)(C)C)cc2)OCc2cn(nn2)CCCC1=O,nt,nt,nt,8.8,nt
CC(=O)c1ccc(S(=O)(=O)N2CCn3cccc3C2c2ccc(C)cc2)cc1 (stereo not drawn),nt,nt,nt,-20.1,nt
COc1ccccc1CNS(=O)(=O)c1ccc(F)cc1Br,nt,nt,nt,31.0,nt
Cc1nc2sc(-c3ccccc3)cc2c(=O)n1N,115.3%,3.8%,44.3*,0.0,56.4*
Cc1[nH]c2ccccc2c1SCC(=O)O,-14.6%,6.9%,1.6,6.1,4.6
CNC(=O)Oc1cccc(-c2cn3cc(OC(=O)NC)ccc3n2)c1,?,-77.5%,36.8*,30.2,+
CC1CCN(C(=O)Cn2ncc3c4ccccc4n(Cc4ccc(Cl)cc4)c3c2=O)CC1,nt,nt,nt,9.3,nt
c1ccc(N2CCOCCOCCOCCOCCOCC2)cc1,5.7%,-0.8%,-3.3,-2.5,-16.0
Cc1ccc(-c2cc(C(=O)O)c3ccccc3n2)s1,2.2%,15.9%,23.4,183.2,24.7
CCc1ccc(/C=C2\SC(=S)N(CCCC(=O)N3CCCC3)C2=O)cc1,nt,nt,nt,-99.0*,nt
CC(C)CNC(=O)C1(C)CCCN1Cc1ccccc1OC(F)F (stereo not drawn),nt,nt,nt,-4.6,nt
COc1cc(O)cc(O)c1C(=O)/C=C/c1ccccc1,45.3%,?,8.9*,?,8.3
Clc1ccc(-c2csc(Nc3ccccc3)[n+]2Cc2ccco2)c(Cl)c1,?,11.7µM*,48.4*,-37.6,109.7*
CCn1c(/C=C/c2ccccc2Cl)nc2ccccc2c1=O,1.65µM*,1.85µM*,30.5*,-78.9*,74.5*
N/C(=N\OC(=O)CC1CCCCC1)c1ccc([N+](=O)[O-])cc1,-27.0%,29.0%,18.4*,1.1,26.1
O=C(Nc1ccc2c(c1)CCCN2C(=O)c1cccs1)c1c(F)cccc1Cl,18.8%,-17.0%,-2.8,-79.2*,-1.6
CCn1c(NC(=O)/C=C/c2ccc(F)cc2)nc2ccccc21,?,11.7µM*,15.2,?,42.3
COc1cc2c(cc1OC)-c1cc(N3CCc4ccccc43)nc(=O)n1CC2,11.7µM*,?,0.7,10.5,-4.2
SMILES,Pf growth 96h,Pf growth 48h,Cycloheximide cs,HCMV antiviral,Shiga inhibitor
O=C(CSc1n[nH]c(-c2cccnc2)n1)OC1CCCCC1,i,-13.7%,-3.8,-25.6,-8.7
Cc1cc(NC(=O)CSc2ccccn2)cc(NC(=O)CSc2ccccn2)c1,29.2%,-18.5%,-1.6,?,-7.3
COC(=O)c1c(NC(=O)CN2C(=O)NC3(CCc4ccccc4C3)C2=O)sc2c1CCCCC2 (stereo not drawn),-2.0%,-17.8%,-6.0,-9.8,-18.2
CCn1c(/C=C/c2c(C)[nH]c3ccccc23)nc2ccccc2c1=O,29.8%,0.8%,6.5,73.6,10.0
O=C1CCCCCN1CSc1nc2ccccc2s1,1.1%,-8.3%,-2.8,-20.5,-3.5
CCOC(=O)N1CCC(NC(=O)c2cnn(-c3ccc(F)cc3F)c2C2CCN(C(=O)OC(C)(C)C)CC2)CC1,nt,nt,nt,+,nt
Cc1cc(-c2nnc(CCC(=O)N(C)CCc3ccccc3)o2)no1,8.6%,25.0%,19.4*,61.7,74.0*
COc1cccc2sc3ccc(NCc4ccc5c(c4)OCO5)cc3c(=O)c12,?,-24.4%,19.3*,1.2,24.6
C/C(=N\NC(=O)c1ccc(NS(=O)(=O)c2cccs2)cc1)c1ccc2c(c1)OCO2,2.3%,-1.0%,7.5,5.7,-5.5

# High-throughput results: PubChem, National Center for Advancing Translational Sciences (NCATS)
